Active and inactive are the calls of the source. Unless noted, no rule for the calls is given here.

Experiment [1] is described as follows: compound effects on lung adenocarcinoma cell viability – A549, calcein-AM fluorescence, 48 h, basal, profiling panel (AID 1162). Also: test concentration not given here. The settings on record: higher = more signal.
Experiment [2] is described as follows: compound effects on differentiated 3T3-L1 adipocyte viability – cell-based, 3T3-L1 adipocytes, calcein-AM fluorescence, 48 h, basal, profiling panel (AID 1163). Also: test concentration not given here. To be noted: 3T3-L1 adipocytes viability, higher = more signal.
Experiment [3] in a line: compound effects on hepatocellular carcinoma cell viability – HepG2, calcein-AM fluorescence, 48 h, basal, profiling panel (AID 1164). Also: test concentration not given here. The settings on record: higher = more signal.
Experiment [4] is described as follows: compound effects on multiple myeloma cell viability – MM1S, calcein-AM fluorescence, 48 h, basal, profiling panel (AID 1165).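 Also: viability of MM1S multiple myeloma cells under basal unstimulated conditions; test concentration not given here.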 The settings on record: higher = more signal.
The nature of experiment [5]: calcein-AM signal in unstimulated myeloma cells – cell-based, calcein-AM fluorescence, 48 h, PK04 Diversity Set, profiling panel (AID 1166).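 Also: cells grown under basal conditions without added stimulus; test concentration not given here.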 To be noted: RPMI8226 myeloma viability, higher = more signal.
Experiment [6] can be described thus: JC-1 mitochondrial signal, unstimulated HepG2 cells – cell-based, JC-1 fluorescence, 24 h, 100 nL compound, profiling panel (AID 1167). Also: test concentration not given here. The settings on record: HepG2 mitochondrial potential, higher = more signal.
The nature of experiment [7]: JC-1 mitochondrial signal, unstimulated adipocytes – cell-based, JC-1 fluorescence, 3T3-L1 adipocytes, 24 h, 100 nL compound, profiling panel (AID 1168). Also: test concentration not given here. The settings on record: JC-1 mitochondrial fluorescence, higher = more signal, called active from +8 up or from −8 down.
The nature of experiment [8]: JC-1 mitochondrial signal, unstimulated myeloma cells – cell-based, JC-1 fluorescence, RPMI8226, 24 h, 100 nL compound, profiling panel (AID 1169). Also: test concentration not given here. To be noted: JC-1 mitochondrial potential fluorescence, higher = more signal.
The nature of experiment [9]: JC-1 mitochondrial signal, unstimulated MM1S myeloma – cell-based, JC-1 fluorescence, 24 h, 100 nL compound, profiling panel (AID 1170). Also: test concentration not given here. To be noted: MM1S mitochondrial potential, higher = more signal.
Experiment [10] can be described thus: resazurin metabolic signal in A549 cells – cell-based, resazurin fluorescence, 24 h, PK04 Diversity Set, profiling panel (AID 1171). Also: test concentration not given here. The settings on record: A549 viability, higher = more signal, called active from +8 up or from −8 down. Background: Resazurin is reduced to fluorescent resorufin, in cell work by metabolically active cells.
Experiment [11] is described as follows: resazurin metabolic signal in HepG2 cells – cell-based, resazurin fluorescence, 24 h, PK04 Diversity Set, profiling panel (AID 1172). Also: test concentration not given here. The settings on record: HepG2 viability, higher = more signal.
The nature of experiment [12]: budding yeast growth changes without added modifier – OD600, strain BY4716, 24 h, basal condition, primary screen (AID 1173). To be noted: S. cerevisiae BY4716 growth, OD600, 24 h; higher = more signal, called active from +8 up or from −8 down.
The nature of experiment [13]: viability profiling in MM1S myeloma cells – cell-based, resazurin fluorescence, basal, 24 h, PK04 Diversity Set, profiling panel (AID 1174). Also: test concentration not given here. The settings on record: higher = more signal, called active from +8 up or from −8 down.
In experiment [14] the target is Dihydroorotate dehydrogenase (quinone), mitochondrial (Plasmodium falciparum (isolate 3D7)) (UniProt Q08210). Description: inhibition of P. falciparum DHODH – biochemical, C-terminal His tag, absorbance 600 nm, primary screen (AID 1175).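 Also: recombinant parasite enzyme with a five histidine tag at its C terminus; test concentration not given here.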 The settings on record: PfDHODH enzyme, DCIP absorbance 600 nm; higher = more signal, called active from +8 up or from −8 down.
Sequence of Dihydroorotate dehydrogenase (quinone), mitochondrial (Plasmodium falciparum (isolate 3D7)) (Q08210 whole entry, looked up): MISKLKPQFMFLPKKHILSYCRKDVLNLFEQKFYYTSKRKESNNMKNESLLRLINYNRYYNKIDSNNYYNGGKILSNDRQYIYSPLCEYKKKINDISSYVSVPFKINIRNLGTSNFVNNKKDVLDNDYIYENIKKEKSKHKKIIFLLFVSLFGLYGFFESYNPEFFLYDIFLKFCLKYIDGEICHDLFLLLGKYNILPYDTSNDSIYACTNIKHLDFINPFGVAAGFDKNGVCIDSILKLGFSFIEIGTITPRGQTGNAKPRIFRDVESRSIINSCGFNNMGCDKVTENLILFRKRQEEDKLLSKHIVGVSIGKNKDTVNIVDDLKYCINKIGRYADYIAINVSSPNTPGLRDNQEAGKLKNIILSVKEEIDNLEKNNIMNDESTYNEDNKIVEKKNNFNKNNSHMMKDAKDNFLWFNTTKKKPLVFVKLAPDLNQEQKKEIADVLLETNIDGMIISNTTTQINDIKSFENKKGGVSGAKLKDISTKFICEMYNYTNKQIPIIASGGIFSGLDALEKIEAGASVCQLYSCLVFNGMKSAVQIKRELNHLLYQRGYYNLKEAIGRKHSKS
The nature of experiment [15]: inhibition of PAO1 biofilm formation – strain PAO1, LB-PBS medium, absorbance 600 nm, primary screen (AID 1176). Also: test concentration not given here. The settings on record: P. aeruginosa PAO1 growth/biofilm, A600, 12 h; higher = more signal.
The nature of experiment [16]: growth modulation of vineyard yeast isolate – strain RM11-1a, OD600, basal, 24 h, primary screen (AID 1177).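 Also: cultures grown under basal conditions with no added stressor; test concentration not given here.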 The settings on record: S. cerevisiae RM11-1a growth, OD600, 24 h; higher = more signal, called active from +8 up or from −8 down.
A short description of experiment [17]: growth of efflux-deficient E. coli DRC39 – strain DRC39, OD650, 24 h, E. coli filamentation inducers, primary screen (AID 1178).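 Also: growth measured as culture turbidity by optical density at 650 nm; test concentration not given here.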 To be noted: E. coli DRC39 acrAB, higher = more signal, called active from +8 up or from −8 down.
Experiment [18] can be described thus: growth of efflux-deficient E. coli DRC39 – strain DRC39, OD650, 48 h, E. coli filamentation inducers, primary screen (AID 1179).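 Also: screen aims at cell division blockers that make cells filament.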 To be noted: E. coli DRC39 delta-acrAB growth, higher = more signal, called active from +8 up or from −8 down.
Experiment [19] in a line: viability profiling in RPMI8226 myeloma cells – cell-based, resazurin fluorescence, basal, 24 h, PK04 Diversity Set, profiling panel (AID 1180).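 Also: RPMI8826 multiple myeloma cell line at 5000 cells per well; test concentration not given here.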 The settings on record: higher = more signal.
The target of experiment [20] is E3 ubiquitin-protein ligase XIAP (Homo sapiens) (UniProt P98170). In words: small molecules binding XIAP protein – biophysical, small-molecule microarray, fluorescence 635 nm, primary screen (AID 1181).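 Also: score merges 667 nm emission and signal to noise over triplicate slides.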 To be noted: higher = more signal.
Sequence of E3 ubiquitin-protein ligase XIAP (Homo sapiens) (P98170 whole entry, looked up): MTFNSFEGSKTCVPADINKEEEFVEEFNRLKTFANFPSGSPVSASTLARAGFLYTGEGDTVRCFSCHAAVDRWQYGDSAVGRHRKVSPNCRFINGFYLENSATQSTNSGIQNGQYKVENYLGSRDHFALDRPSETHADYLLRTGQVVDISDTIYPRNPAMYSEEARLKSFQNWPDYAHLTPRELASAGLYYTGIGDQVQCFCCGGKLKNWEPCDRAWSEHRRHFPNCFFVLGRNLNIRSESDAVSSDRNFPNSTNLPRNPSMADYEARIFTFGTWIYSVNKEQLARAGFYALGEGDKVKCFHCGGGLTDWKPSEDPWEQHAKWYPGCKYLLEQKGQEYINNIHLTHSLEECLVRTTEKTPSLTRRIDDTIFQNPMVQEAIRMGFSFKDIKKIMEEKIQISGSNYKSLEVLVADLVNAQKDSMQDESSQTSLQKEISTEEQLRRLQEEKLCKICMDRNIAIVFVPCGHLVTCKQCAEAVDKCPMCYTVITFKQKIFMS

`[N-]=[N+]=NCc1ccccc1[C@H]1OC(c2ccc(OCCCO)cc2)=N[C@@]1(CCS(=O)(=O)c1ccccc1)C(=O)N1CCOCC1`: the z-score in [1] was 1.91; in experiment [2] it was 0.831; in experiment [3] it was 1.01; in [4], -0.921; in experiment [5], 0.695; in [6] it was -1.05. The z-score in experiment [7] is 0.455 (inactive); in experiment [8], -0.507; in experiment [9], -0.877; in [10], 0.388 (inactive); in experiment [11], -0.0894; in experiment [12], 0.798 (inactive). In addition, the z-score in experiment [13] was -0.306 (inactive); in experiment [15], 0.631 (inactive); in experiment [16] it was 0.686 (inactive); in experiment [17], 0.186 (inactive); in [18], -0.109 (inactive); in experiment [19], -0.8. The composite z-score in experiment [14] was 0.274 (inactive); in experiment [20], -0.309.

In the case of `COC(=O)C(CC#Cc1ccc2c(c1)[C@]1(C(=O)N2)[C@H](c2ccc(OCCO)cc2)N2[C@H](c3ccccc3)[C@H](c3ccccc3)OC(=O)[C@H]2[C@@H]1C(=O)NC[C@H](O)c1ccccc1)C(=O)OC`, the z-score is 0.876 in experiment [1]; 1.04 in [2]; 1.31 in [3]; -1.67 in experiment [4]; -1.2 in experiment [5]; -1.13 in experiment [6]. The z-score in [7] is 0.833 (inactive); in experiment [8] it was -1.29; in [9], -1.35; in [10], 0.795 (inactive); in [11] it was 0.722; in experiment [12], 1.51 (inactive). Further, the z-score in experiment [13] is 0.343 (inactive); in [15], 1.05 (inactive); in experiment [16], 3.39 (inactive); in experiment [17], 0.602 (inactive); in [18], 0.869 (inactive); in experiment [19] it was -0.47. Moreover, the figures for the composite z-score in [14] and in experiment [20] were 0.676 (inactive) and 0.104, respectively.

With `O=C1O[C@@H](c2ccccc2)[C@@H](c2ccccc2)N2[C@@H](c3ccccc3OCCO)[C@]3(C(=O)Nc4ccc(C#CC5(O)CCCCCC5)cc43)[C@@H](C(=O)Nc3nc4ccccc4s3)[C@H]12`, the z-score in experiment [1] was -1.49; in experiment [2], 0.601; in experiment [3], -3; in experiment [4], -3.22; in [5] it was -4.17; in experiment [6] it was -2.67. The z-score in experiment [7] is 2.71 (inactive); in [8], -0.863; in [9], -1.41; in [10], -1.34 (inactive); in experiment [11], -0.592; in experiment [12], 0.193 (inactive). Further, the z-score was -3.35 (inactive) in [13]; 2.5 (inactive) in [15]; 1.86 (inactive) in [16]; -0.994 (inactive) in experiment [17]; -1.19 (inactive) in experiment [18]; -4.98 in experiment [19]. In addition, the composite z-score in experiment [14] is 0.18 (inactive); in experiment [20], 0.0077.

Take `COCCOC(=O)N1C(=O)[C@@]2(c3cc(C#CCNC(N)=O)ccc31)[C@H](C(=O)N1CCN(c3ncccn3)CC1)[C@H]1C(=O)O[C@H](c3ccccc3)[C@H](c3ccccc3)N1[C@@H]2c1ccccc1OCCO`: the z-score in experiment [1] was -0.246; in experiment [2] it was 1.24; in experiment [3] it was -0.539; in experiment [4], -0.648; in [5] it was -0.876; in experiment [6], -1.43. The z-score in experiment [7] was 1.29 (inactive); in experiment [8], -1.09; in [9], -1.04; in experiment [10] it was 1.02 (inactive); in [11] it was 0.841; in experiment [12], 2.3 (inactive). Further, the z-score in [13] is 0.0815 (inactive); in experiment [15], 0.669 (inactive); in [16] it was 3.47 (inactive); in [17] it was 0.559 (inactive); in [18], -0.438 (inactive); in experiment [19] it was 0.147. The composite z-score in [14] is 0.373 (inactive); in experiment [20], 0.0611.
